Source: PubChem BioAssay (Tox21)
Records with an inconclusive call do not appear. Calls of active or inactive are those of the source. Unless noted, calls follow the shape of the full dose curve.

Key:
[1] = qHTS assay to identify small molecule antagonists of the peroxisome proliferator-activated receptor delta (PPARd) signaling pathway - cell viability counter screen (AID 743213; active = well fitted curve in the direction sought with a large enough effect in the repeat runs; an effect the other way counts as inactive or inconclusive; also: % is scaled to controls: 0 for no effect and ±100 for the full control effect; nearly all actives have a fitted effect of over 50% in size)
In short: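 Viability counter-screen, qHTS format: PPARd-bla HEK293H, L165041 300 nM final, 17 h compound exposure at 37 C, CellTiter-Glo luminescence after 30 min RT.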

[2] = target: Peroxisome proliferator-activated receptor delta (Homo sapiens) (UniProt Q03181); assay: qHTS assay to identify small molecule antagonists of the peroxisome proliferator-activated receptor delta (PPARd) signaling pathway (AID 743215; active = well fitted inhibition curve with a large enough effect in the signal ratio in the repeat runs, not every such curve was filed as active; the % refers to the signal ratio;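 also: cells stimulated with agonist L165041 at 300 nM final during compound exposure; series mostly up to about 62 µM; % is scaled to controls: 0 for no effect and ±100 for the full control effect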)
Chain of Peroxisome proliferator-activated receptor delta (Homo sapiens) (Q03181 whole entry, looked up): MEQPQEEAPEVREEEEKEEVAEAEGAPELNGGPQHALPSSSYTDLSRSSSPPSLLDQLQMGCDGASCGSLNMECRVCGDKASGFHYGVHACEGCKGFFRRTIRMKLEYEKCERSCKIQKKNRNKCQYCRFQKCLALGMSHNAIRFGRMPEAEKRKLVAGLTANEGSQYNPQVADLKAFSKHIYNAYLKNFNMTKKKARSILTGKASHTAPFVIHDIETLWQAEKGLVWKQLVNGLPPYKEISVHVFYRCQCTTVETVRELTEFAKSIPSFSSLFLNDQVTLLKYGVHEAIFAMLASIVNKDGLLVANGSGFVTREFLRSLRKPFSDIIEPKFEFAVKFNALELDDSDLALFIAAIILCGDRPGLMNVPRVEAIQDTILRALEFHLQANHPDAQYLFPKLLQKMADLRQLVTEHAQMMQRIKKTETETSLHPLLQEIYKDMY
In short: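 Inhibition of L165041-driven (300 nM final) PPARd signaling is scored in HEK293H UAS-bla cells. Exposure lasts 17 h at 37 C; beta-lactamase activity is then read by FRET substrate fluorescence after 2 h at room temperature.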

[3] = qHTS assay to identify small molecule agonists of the farnesoid-X-receptor (FXR) signaling pathway - cell viability counter screen (AID 743218; active = well fitted curve in the direction sought with a large enough effect in the repeat runs; an effect the other way counts as inactive or inconclusive; also: % is scaled to controls: 0 for no effect and ±100 for the full control effect; nearly all actives have a fitted effect of over 45% in size)
In short: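 Cytotoxicity counter-screen run in parallel, same wells: FXR-UAS-bla HEK 293T cells dosed 16 h at 37 C, viability read by CellTiter-Glo luminescence after 30 min at room temperature.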

[4] = qHTS assay to identify small molecule antagonists of the farnesoid-X-receptor (FXR) signaling pathway - cell viability counter screen (AID 743221; active = well fitted cell-killing curve with a large enough effect in the repeat runs, not every such curve was filed as active; also: % is scaled to controls: 0 for no effect and ±100 for the full control effect; nearly all actives have a fitted effect of over 50% in size)
In short: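 Cytotoxicity counter screen run in the FXR-bla reporter wells: HEK 293T cells exposed to compound with 50 uM (final) chenodeoxycholic acid for 16 h, 37 C, then viability measured by CellTiter-Glo luminescence after 30 min, room temperature.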

[5] = target: Vitamin D3 receptor (Homo sapiens) (UniProt P11473); assay: qHTS assay to identify small molecule agonists of the vitamin D receptor (VDR) signaling pathway (AID 743222); also: % is scaled to controls: 0 for no effect and ±100 for the full control effect
Chain of Vitamin D3 receptor (Homo sapiens) (P11473 whole entry, looked up): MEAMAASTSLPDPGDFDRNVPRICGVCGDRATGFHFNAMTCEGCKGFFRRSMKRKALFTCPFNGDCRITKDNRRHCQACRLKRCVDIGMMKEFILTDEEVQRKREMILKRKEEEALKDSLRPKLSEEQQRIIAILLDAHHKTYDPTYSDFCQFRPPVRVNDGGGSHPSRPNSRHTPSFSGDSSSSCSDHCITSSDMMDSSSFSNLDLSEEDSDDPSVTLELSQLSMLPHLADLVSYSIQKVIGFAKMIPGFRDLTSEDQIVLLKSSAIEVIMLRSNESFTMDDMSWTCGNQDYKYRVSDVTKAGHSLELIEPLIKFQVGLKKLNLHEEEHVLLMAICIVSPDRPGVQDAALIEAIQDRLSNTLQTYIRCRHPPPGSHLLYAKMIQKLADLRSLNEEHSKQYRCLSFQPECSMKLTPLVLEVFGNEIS
In short: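 Quantitative HTS agonist-mode screen: compounds in DMSO were pin-transferred onto VDR-bla cells and incubated 16 h at 37C, 5% CO2. Reporter activity was detected with LiveBLAzer B/G FRET substrate after 2 h at room temperature.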

[6] = target: Vitamin D3 receptor (Homo sapiens) (UniProt P11473); assay: qHTS assay to identify small molecule antagonists of the vitamin D receptor (VDR) signaling pathway (AID 743223; active = well fitted inhibition curve with a large enough effect in the signal ratio in the repeat runs, not every such curve was filed as active; the % refers to the signal ratio; also: % is scaled to controls: 0 for no effect and ±100 for the full control effect)
In short: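 Antagonist mode: compound added to VDR-bla cells alongside agonist 1alpha,25-dihydroxyvitamin D3 (3 nM final), incubation 16 h at 37C. Read-out is LiveBLAzer FRET fluorescence, 2 h at room temperature.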

[7] = qHTS assay to identify small molecule agonists of the vitamin D receptor (VDR) signaling pathway - cell viability counter screen (AID 743224; active = well fitted curve in the direction sought with a large enough effect in the repeat runs; an effect the other way counts as inactive or inconclusive; also: series mostly up to about 63 µM; % is scaled to controls: 0 for no effect and ±100 for the full control effect; nearly all actives have a fitted effect of over 50% in size)
In short: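 Viability is measured in the same wells as the VDR-bla reporter assay: after 16 h compound treatment and 2 h substrate loading, CellTiter-Glo is added and luminescence read 30 min later.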

[8] = qHTS assay to identify small molecule antagonists of the vitamin D receptor (VDR) signaling pathway - cell viability counter screen (AID 743225; active = well fitted curve in the direction sought with a large enough effect in the repeat runs; an effect the other way counts as inactive or inconclusive; also: % is scaled to controls: 0 for no effect and ±100 for the full control effect; nearly all actives have a fitted effect of over 50% in size)
In short: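 Cytotoxicity counter screen read by CellTiter-Glo luminescence (30 min, room temperature) in the same wells as the VDR-bla antagonist readout. HEK 293T VDR-UAS-bla cells had 16 h at 37C with compound and 3 nM (final) 1-alpha,25-dihydroxyvitamin D3, then 2 h with FRET substrate.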

[9] = qHTS assay to identify small molecule agonists of the NFkB signaling pathway (AID 1159509; active = well fitted curve in the direction sought with a large enough effect in the signal ratio in the repeat runs, not every such curve was filed as active; the % refers to the signal ratio; also: series mostly up to about 61 µM; % is scaled to controls: 0 for no effect and ±100 for the full control effect)
In short: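 NFkB-bla ME-180 cells carry a beta-lactamase reporter under an NF-kB response element. They were plated overnight, then exposed to compounds for 5 h at 37 C. Read-out is LiveBLAzer FRET after 1.5 hr at room temperature (405 nm excitation; 460/530 nm emission).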

[10] = qHTS assay to identify small molecule agonists of the NFkB signaling pathway - cell viability counter screen (AID 1159515); also: series mostly up to about 61 µM; % is scaled to controls: 0 for no effect and ±100 for the full control effect; nearly all actives have a fitted effect of over 55% in size
In short: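 Multiplexed viability readout: after the 5 hr compound exposure and 1.5 hr FRET substrate step, CellTiter-Glo reagent went into the same NFkB-bla ME-180 wells; ATP luminescence was measured after 30 min at room temperature.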

[11] = qHTS assay to identify small molecule agonists of the endoplasmic reticulum stress response signaling pathway (AID 1159516; active = well fitted activation curve with a large enough effect in the signal ratio in the repeat runs, not every such curve was filed as active; the % refers to the signal ratio; also: % is scaled to controls: 0 for no effect and ±100 for the full control effect)
In short: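 Tox21 10K library screened in quantitative HTS format on ESRE-bla HeLa cells, a beta-lactamase reporter under ER stress response element control; 5 hr treatment, FRET read.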

[12] = qHTS assay to identify small molecule agonists of the endoplasmic reticulum stress response signaling pathway - cell viability counter screen (AID 1159517)
In short: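 CellTiter-Glo was added to wells already read for beta-lactamase FRET, and luminescence was recorded 30 min later. Cells: ESRE-bla HeLa, 1,500 per well, compound exposure 5 hr at 37 C.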

[13] = qHTS assay to identify small molecule antagonists of the retinoid-related orphan receptor gamma (ROR-gamma) signaling pathway - cell viability counter screen (AID 1159520; active = well fitted curve in the direction sought with a large enough effect in the repeat runs; an effect the other way counts as inactive or inconclusive)
In short: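 Tet-on ROR gamma CHO cells (1,000/well) were plated 4 hr, given compounds in DMSO for 2 hr at 37 C, then induced with 1 uM final doxycycline for 16 hr. Viability was read as ATP by CellTiter-Glo luminescence after 30 min.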

[14] = qHTS assay to identify small molecule agonists of the AP-1 signaling pathway - cell viability counter screen (AID 1159525); also: nearly all actives have a fitted effect of over 55% in size
In short: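 ME-180 AP-1-bla, 2500 cells/well, Opti-MEM + 0.5% dialyzed FBS; overnight 37 °C; cpd 15-pt titration, 5 h 37 °C; CellTiter-Glo 30 min RT; luminescence read; normalised to TOAB and DMSO controls.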

[15] = qHTS assay to identify small molecule agonists of the AP-1 signaling pathway (AID 1159526); also: % is scaled to controls: 0 for no effect and ±100 for the full control effect
[16] = target: Peroxisome proliferator-activated receptor delta (Homo sapiens) (UniProt Q03181); assay: qHTS assay to identify small molecule agonists of the peroxisome proliferator-activated receptor delta (PPARd) signaling pathway (AID 743212); also: % is scaled to controls: 0 for no effect and ±100 for the full control effect
In short: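 A PPARd-bla HEK293H line with beta-lactamase under an Upstream Activator Sequence is treated with compounds at 37 C. Substrate loading for 2 h at room temperature precedes the fluorescence measurement.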

[17] = target: Retinoic acid receptor RXR-alpha (Homo sapiens) (UniProt P19793); assay: qHTS assay to identify small molecule agonists of the RXR signaling pathway (AID 1159527); also: % is scaled to controls: 0 for no effect and ±100 for the full control effect; nearly all actives have a fitted effect of over 35% in size
Chain of Retinoic acid receptor RXR-alpha (Homo sapiens) (P19793 whole entry, looked up): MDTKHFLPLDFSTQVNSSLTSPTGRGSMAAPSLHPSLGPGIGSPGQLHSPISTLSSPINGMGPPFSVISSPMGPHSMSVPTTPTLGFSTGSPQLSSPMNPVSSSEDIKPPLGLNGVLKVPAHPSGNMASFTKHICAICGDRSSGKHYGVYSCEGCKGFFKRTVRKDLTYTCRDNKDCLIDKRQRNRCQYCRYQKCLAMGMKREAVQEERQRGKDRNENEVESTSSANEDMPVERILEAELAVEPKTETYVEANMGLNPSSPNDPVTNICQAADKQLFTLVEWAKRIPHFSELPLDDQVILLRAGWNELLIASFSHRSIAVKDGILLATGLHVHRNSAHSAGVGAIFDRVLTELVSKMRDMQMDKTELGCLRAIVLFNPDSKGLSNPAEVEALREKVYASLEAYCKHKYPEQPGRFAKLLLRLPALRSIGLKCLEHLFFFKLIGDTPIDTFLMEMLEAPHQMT
In short: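 Agonist-mode beta-lactamase reporter assay: HEK 293T RXR-alpha-UAS-bla cells treated 16 hr at 37 C with compounds, 9-cis retinoic acid as positive control. LiveBLAzer FRET substrate, 405 nm excitation, 460/530 nm emission.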

[18] = target: Bile acid receptor (Homo sapiens) (UniProt Q96RI1); assay: qHTS assay to identify small molecule antagonists of the farnesoid-X-receptor (FXR) signaling pathway (AID 743217; active = well fitted inhibition curve with a large enough effect in the signal ratio in the repeat runs, not every such curve was filed as active; the % refers to the signal ratio; also: % is scaled to controls: 0 for no effect and ±100 for the full control effect)
Chain of Bile acid receptor (Homo sapiens) (Q96RI1 whole entry, looked up): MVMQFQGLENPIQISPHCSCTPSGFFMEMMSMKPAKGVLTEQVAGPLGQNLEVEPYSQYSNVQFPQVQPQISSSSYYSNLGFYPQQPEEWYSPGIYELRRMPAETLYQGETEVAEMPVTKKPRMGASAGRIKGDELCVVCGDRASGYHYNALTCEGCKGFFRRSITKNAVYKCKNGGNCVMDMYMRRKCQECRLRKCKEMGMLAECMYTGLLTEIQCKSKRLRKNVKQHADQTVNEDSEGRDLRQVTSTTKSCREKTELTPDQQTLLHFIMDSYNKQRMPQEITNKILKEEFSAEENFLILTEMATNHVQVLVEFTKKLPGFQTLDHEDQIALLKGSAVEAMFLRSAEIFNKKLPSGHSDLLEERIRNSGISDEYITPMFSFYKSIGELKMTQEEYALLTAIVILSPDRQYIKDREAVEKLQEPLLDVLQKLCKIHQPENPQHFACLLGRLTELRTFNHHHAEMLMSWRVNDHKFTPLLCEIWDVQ
In short: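 Antagonist mode against 50 uM (final) chenodeoxycholic acid stimulation in FXR-bla HEK 293T cells, 16 h at 37 °C. Inhibition detected as reduced beta-lactamase activity via LiveBLAzer B/G FRET fluorescence after 2 h at room temperature.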

[19] = target: Bile acid receptor (Homo sapiens) (UniProt Q96RI1); assay: qHTS assay to identify small molecule agonists of the farnesoid-X-receptor (FXR) signaling pathway (AID 743220; active = well fitted activation curve with a large enough effect in the signal ratio in the repeat runs, not every such curve was filed as active; the % refers to the signal ratio; also: % is scaled to controls: 0 for no effect and ±100 for the full control effect)
In short: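 Beta-lactamase reporter under UAS control in GeneBLAzer FXR HEK 293T cells (5000/well) measured with LiveBLAzer FRET substrate after 2 h at room temperature. Compound exposure lasted 16 h at 37C.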

Cc1ccnc2ccccc12
inactive: Potency [1] | Potency [2] | Potency [3] | Potency [4] | outcome [5] | outcome [6] | Potency [7] | Potency [8] | outcome [9] | outcome [10] | outcome [11] | outcome [12] | Potency [13] | outcome [14] | outcome [15]

CC1=CC(O)CC(C)(C)C1 (centres undefined)
inactive: Potency [16] | Potency [1] | Potency [4] | outcome [5] | outcome [6] | Potency [7] | Potency [8] | outcome [9] | outcome [10] | outcome [11] | outcome [12] | Potency [13] | outcome [14] | outcome [15]

CN1C(=O)CC(C)(c2ccccc2)C1=O (centres undefined)
inactive: Potency [16] | Potency [1] | Potency [3] | Potency [4] | outcome [5] | outcome [6] | Potency [7] | Potency [8] | outcome [9] | outcome [10] | outcome [11] | outcome [12] | Potency [13] | outcome [14] | Potency [17]

[O]=[Bi]
inactive: activation [16] 2.74% [at 5.95 µM] | viability change, negative = cytotoxic [1] -12.9% [at 6.26 µM] | ratio activity, negative = inhibition [2] 3.78% [at 6.26 µM] | activity change, negative = inhibition [18] 6.5% [at 5.95 µM] | viability change, negative = cytotoxic [3] 7.08% [at 5.95 µM] | activation [19] 0.937% [at 5.95 µM] | activity change, negative = cytotoxicity [4] 2.95% [at 5.95 µM] | activity change, negative = inhibition [6] 5.58% [at 6.95 µM] | viability change, negative = cytotoxic [8] -2.19% [at 6.95 µM] | activation [9] -0.308% [at 6.95 µM] | activity, negative = cytotoxic [10] 3.69% [at 6.95 µM] | activation [11] -0.917% [at 6.95 µM] | activity change, negative = cytotoxicity [12] 9.83% [at 6.95 µM] | activity, negative = cytotoxicity [13] 7.56% [at 8.39 µM] | viability change, negative = cytotoxic [14] 2.46% [at 6.97 µM] | activation [17] -1.06% [at 6.98 µM]

CC(C)=CC=O
inactive: Potency [16] | Potency [1] | Potency [2] | Potency [3] | Potency [4] | outcome [5] | outcome [6] | Potency [7] | Potency [8] | outcome [9] | outcome [10] | outcome [11] | outcome [12] | Potency [13] | outcome [14] | outcome [15]

CC(C)CCCCCCOC(=O)CCCCC(=O)OCCCCCCC(C)C
inactive: Potency [16] | Potency [1] | Potency [2] | Potency [18] | Potency [3] | Potency [19] | Potency [4] | outcome [5] | Potency [7] | Potency [8] | outcome [9] | outcome [10] | outcome [11] | outcome [12] | Potency [13] | outcome [14] | Potency [17]

Cc1ccc(/C=N/n2c(-c3ccccc3)csc2=S)cc1
inactive: Potency [16] | Potency [1] | Potency [2] | Potency [3] | Potency [4] | outcome [5] | outcome [6] | Potency [7] | Potency [8] | outcome [9] | outcome [10] | outcome [11] | outcome [12] | Potency [13] | outcome [14] | outcome [15]

CCCCC(CC)C(=O)OCCOCCOCCOCCOC(=O)C(CC)CCCC (centres undefined)
inactive: Potency [1] | Potency [18] | Potency [19] | Potency [4] | outcome [5] | outcome [6] | Potency [7] | outcome [9] | outcome [10] | outcome [11] | outcome [12] | Potency [13] | outcome [14] | outcome [15]

NCC1CCCC(CN)C1 (centres undefined)
inactive: Potency [1] | Potency [2] | Potency [18] | Potency [3] | Potency [4] | outcome [5] | Potency [7] | Potency [8] | outcome [9] | outcome [10] | outcome [11] | outcome [12] | Potency [13] | outcome [14] | outcome [15]

CC(Cl)C(Cl)Cl (centres undefined)
inactive: Potency [16] | Potency [1] | Potency [2] | Potency [3] | Potency [4] | outcome [5] | outcome [6] | Potency [7] | Potency [8] | outcome [9] | outcome [10] | outcome [11] | outcome [12] | Potency [13] | outcome [14] | outcome [15]

O=C(N/N=C/c1ccc([N+](=O)[O-])o1)c1ccc(O)cc1
inactive: Potency [1] | Potency [3] | Potency [4] | Potency [8] | outcome [9] | outcome [10] | outcome [11] | outcome [12] | Potency [13] | outcome [14] | outcome [15]

CN(C(=O)C(Cl)Cl)c1ccc(OC(=O)c2ccco2)cc1
inactive: Potency [1] | Potency [2] | Potency [18] | Potency [4] | outcome [5] | Potency [7] | Potency [8] | outcome [9] | outcome [10] | outcome [11] | outcome [12] | Potency [13] | outcome [14] | outcome [15]

C1COCO1
inactive: Potency [16] | Potency [1] | Potency [2] | Potency [3] | Potency [4] | outcome [5] | Potency [7] | Potency [8] | outcome [9] | outcome [10] | outcome [11] | outcome [12] | Potency [13] | outcome [14] | outcome [15]

O=C(CCCCCCCCC#CI)Oc1ccccc1
inactive: Potency [1] | Potency [2] | Potency [18] | Potency [3] | Potency [19] | Potency [4] | outcome [5] | outcome [6] | Potency [7] | Potency [8] | outcome [9] | outcome [10] | outcome [11] | outcome [12] | Potency [13] | outcome [14] | outcome [15]

CCCCC(=O)O[C@]1(C(=O)CO)CC[C@H]2[C@@H]3CCC4=CC(=O)CC[C@]4(C)[C@H]3[C@@H](O)C[C@@]21C
inactive: Potency [16] | Potency [1] | Potency [2] | Potency [18] | Potency [3] | Potency [19] | Potency [4] | Potency [7] | Potency [8] | outcome [9] | outcome [10] | outcome [11] | outcome [12] | Potency [13] | outcome [14] | Potency [17]

CC(=O)OCC(=O)[C@H]1CC[C@H]2[C@@H]3CCC4=CC(=O)CC[C@]4(C)[C@H]3CC[C@]12C
inactive: Potency [16] | Potency [1] | Potency [18] | Potency [3] | Potency [19] | Potency [4] | outcome [5] | outcome [6] | Potency [7] | Potency [8] | outcome [9] | outcome [10] | outcome [11] | outcome [12] | Potency [13] | outcome [14] | outcome [15]
